According to PubChem BioAssay (NCI):
The panel holds about 83,000 compounds, 20% with a hit somewhere; the sample as a whole holds those more often.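 In brief: 96-well plates, 48 h treatment, single concentration, percent growth endpoint.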 Values without a mark were called inactive. The source made the active and inactive calls. How the source made its calls: active means growth percent below 10; inactive means the rest.

tested on: A498 renal; experiment: NCI-60 one-dose screen, 48 h (100 = growth as untreated, 0 = no growth, -100 = all killed); settings: 10 µM unless noted

SMILES	growth
Nc1ccc(C2=Nc3cccc4cccc(c34)S2)cc1	55.9%
COc1cc2c(cc1OCCCOc1ccc(-c3cc4ccccc4c4ccccc34)cc1)N=C[C@@H]1CCCN1C2=O	-82.8% (active)
O=C(CCc1nnc(Cn2ccnc2)o1)c1nc2ccccc2[nH]1	101%
O=C(COC(=O)[C@H](C[Se][Se]C[C@H](NC(=O)c1ccc(Br)cc1F)C(=O)OCC(=O)c1ccc(F)cc1)NC(=O)c1ccc(Br)cc1F)c1ccc(F)cc1	-2.67% (active)
COc1ccc2[nH]cc(/C=C3/C(=O)Nc4ccc(Cl)cc43)c2c1	67.7%
Cc1cccc(Cl)c1NC(=O)c1ccc2nc(NC(=O)NC3CC(C)(C)NC(C)(C)C3)sc2c1	89%
NNC(=O)C1CC2c3ccccc3C1c1ccccc12 (centres undefined)	129%
Cn1[nH]cc(/C=N/C(N)=O)c1=O	104%
COc1ccc2[nH]c(-c3ccccc3)cc2c1	89%
CCCCn1c(Cc2ccc(Cl)cc2)nc2cc(OC)c(OC)cc2c1=O	101%
c1coc([C@@H]2C[C@@H]3Cc4ccc5ccccc5c4N2O3)c1	90.2%
CC(O)c1nc2c(c(=O)n(C)c(=O)n2C)n1C (centres undefined)	105%
Nc1ccccc1-c1ccc([N+](=O)[O-])cc1	75.9%
C=C(C[C@](O)(C(=O)/C=C/c1ccc(Cl)cc1)C(=O)OC)c1ccccc1	97.1%
N#Cc1ccc(NC(=O)Nc2ccc(Oc3ccc(NC(=O)Nc4ccc(C#N)cc4)cc3)cc2)cc1	41.1%
Oc1ccc(Cc2ccc(O)c(C3CC(c4ccc(Cl)cc4)=NN3)c2)cc1C1CC(c2ccc(Cl)cc2)=NN1 (centres undefined)	33.8%
CCC1=C(c2ccc(OC)cc2)C(C)Oc2cc(OC(C)=O)ccc21 (centres undefined)	90.7%
COc1ccc(/C=N\Nc2ccc([N+](=O)[O-])cn2)cc1OC	-26.2% (active)
COc1ncc(-c2ccc3nccc(C#CCN4CCN(S(C)(=O)=O)CC4)c3c2)cc1NS(=O)(=O)c1ccc(F)cc1F	-52.9% (active)

SMILES	growth
O=C(Nc1ccc(Cl)cc1)Nc1ccc(Nc2nncc3ccccc23)cc1	24.5%
Cc1cc(NC(=O)c2ccc(N)cc2)ccc1N=Nc1ccc2c(O)c(N=Nc3ccc(Cl)c(S(=O)(=O)O)c3)c(S(=O)(=O)O)cc2c1	88.9%
CCC(CCC(C)C1CCC2C3CC=C4CC(O)CCC4(C)C3CCC12C)C(C)C (centres undefined) (tested in a mixture with another compound)	104%
CCN1CCN(c2cc(-c3cn[nH]c3-c3cc(C)cc(OC)c3)nc(-c3cccnc3)n2)CC1	15.1%
Cc1ccc(NC(=O)Nc2ccc(-c3cccnc3)cc2N2CCC(CO)CC2)cc1	-36.2% (active)
Cc1c(C(N)=O)sc2ncn(CC(=O)Nc3ccc(Cl)cc3)c(=O)c12	126%
COc1cc(/C=C/c2nnc(-c3cc(-c4ccccc4)n[nH]3)o2)cc(OC)c1OC	105%
N#Cc1cnc2cc(OC[C@H](O)CO)c(NC(=O)CC3CSSC3)cc2c1Nc1ccc(OCc2cccc(F)c2)c(Cl)c1	-71.5% (active)
COc1ccc(/C=N/NC(=O)c2ccc(S(C)(=O)=O)cc2)cc1OC	94.6%
O=C1OC(c2ccc(-c3ccccc3)cc2)=C/C1=C/c1cccs1	97.1%
CCOC(=O)C1=C(C)N2C(=NC3=C(CCC/C3=C\c3ccc(Cl)cc3)C2c2ccc(Cl)cc2)S1 (centres undefined)	3.17% (active)
COc1cc(C2C=C(c3ccc(C)cc3)Nc3nc(SC)[nH]c(=O)c32)ccc1Oc1ccnc2cc(Cl)ccc12 (centres undefined)	71.7%
Oc1ccccc1C=Nc1ccccc1N=Cc1ccccc1O.[Cu+2]	92.8%
CN(CC(=O)N(Cc1ccc(C2CCCCC2)cc1)c1ccc(C(=O)O)cc1)S(=O)(=O)c1c(F)c(F)c(F)c(F)c1F	93.4%
Cc1cc(C(C)(C)c2cc(C)c(O)c(CN(C)C)c2)cc(CN(C)C)c1O	69.5%
O=C1CCCN1C1CCN(Cc2cc3ccccc3[nH]c2=O)c2ccccc21 (centres undefined)	111%
CCOC(=O)/C=C(/C)Sc1cc(O)c2ccccc2c1O	124%
COc1ccc(-c2cc(Cc3cccs3)c(=O)n(Cn3cncn3)n2)cc1	83.5%

tested on: CCRF-CEM leukemia; experiment: as above; settings: 10 µM unless noted

SMILES	growth
Nc1ccc(C2=Nc3cccc4cccc(c34)S2)cc1	68.4%
COc1cc2c(cc1OCCCOc1ccc(-c3cc4ccccc4c4ccccc34)cc1)N=C[C@@H]1CCCN1C2=O	6.61% (active)
O=C(CCc1nnc(Cn2ccnc2)o1)c1nc2ccccc2[nH]1	101%
O=C(COC(=O)[C@H](C[Se][Se]C[C@H](NC(=O)c1ccc(Br)cc1F)C(=O)OCC(=O)c1ccc(F)cc1)NC(=O)c1ccc(Br)cc1F)c1ccc(F)cc1	-56.2% (active)
COc1ccc2[nH]cc(/C=C3/C(=O)Nc4ccc(Cl)cc43)c2c1	44.3%
Cc1cccc(Cl)c1NC(=O)c1ccc2nc(NC(=O)NC3CC(C)(C)NC(C)(C)C3)sc2c1	87.7%
NNC(=O)C1CC2c3ccccc3C1c1ccccc12 (centres undefined)	82.8%
Cn1[nH]cc(/C=N/C(N)=O)c1=O	94.8%
COc1ccc2[nH]c(-c3ccccc3)cc2c1	88.5%
CCCCn1c(Cc2ccc(Cl)cc2)nc2cc(OC)c(OC)cc2c1=O	-68.8% (active)
c1coc([C@@H]2C[C@@H]3Cc4ccc5ccccc5c4N2O3)c1	79%
CC(O)c1nc2c(c(=O)n(C)c(=O)n2C)n1C (centres undefined)	96.3%
Nc1ccccc1-c1ccc([N+](=O)[O-])cc1	24.6%
C=C(C[C@](O)(C(=O)/C=C/c1ccc(Cl)cc1)C(=O)OC)c1ccccc1	40.8%
N#Cc1ccc(NC(=O)Nc2ccc(Oc3ccc(NC(=O)Nc4ccc(C#N)cc4)cc3)cc2)cc1	-13.7% (active)
Oc1ccc(Cc2ccc(O)c(C3CC(c4ccc(Cl)cc4)=NN3)c2)cc1C1CC(c2ccc(Cl)cc2)=NN1 (centres undefined)	8.95% (active)
CCC1=C(c2ccc(OC)cc2)C(C)Oc2cc(OC(C)=O)ccc21 (centres undefined)	63.5%
COc1ccc(/C=N\Nc2ccc([N+](=O)[O-])cn2)cc1OC	124%
COc1ncc(-c2ccc3nccc(C#CCN4CCN(S(C)(=O)=O)CC4)c3c2)cc1NS(=O)(=O)c1ccc(F)cc1F	-7.81% (active)

SMILES	growth
O=C(Nc1ccc(Cl)cc1)Nc1ccc(Nc2nncc3ccccc23)cc1	13.1%
Cc1cc(NC(=O)c2ccc(N)cc2)ccc1N=Nc1ccc2c(O)c(N=Nc3ccc(Cl)c(S(=O)(=O)O)c3)c(S(=O)(=O)O)cc2c1	55.7%
CCC(CCC(C)C1CCC2C3CC=C4CC(O)CCC4(C)C3CCC12C)C(C)C (centres undefined) (tested in a mixture with another compound)	60%
CCN1CCN(c2cc(-c3cn[nH]c3-c3cc(C)cc(OC)c3)nc(-c3cccnc3)n2)CC1	84.5%
Cc1ccc(NC(=O)Nc2ccc(-c3cccnc3)cc2N2CCC(CO)CC2)cc1	34.7%
Cc1c(C(N)=O)sc2ncn(CC(=O)Nc3ccc(Cl)cc3)c(=O)c12	121%
COc1cc(/C=C/c2nnc(-c3cc(-c4ccccc4)n[nH]3)o2)cc(OC)c1OC	75.9%
N#Cc1cnc2cc(OC[C@H](O)CO)c(NC(=O)CC3CSSC3)cc2c1Nc1ccc(OCc2cccc(F)c2)c(Cl)c1	-81.8% (active)
COc1ccc(/C=N/NC(=O)c2ccc(S(C)(=O)=O)cc2)cc1OC	103%
O=C1OC(c2ccc(-c3ccccc3)cc2)=C/C1=C/c1cccs1	-27.1% (active)
CCOC(=O)C1=C(C)N2C(=NC3=C(CCC/C3=C\c3ccc(Cl)cc3)C2c2ccc(Cl)cc2)S1 (centres undefined)	-17% (active)
COc1cc(C2C=C(c3ccc(C)cc3)Nc3nc(SC)[nH]c(=O)c32)ccc1Oc1ccnc2cc(Cl)ccc12 (centres undefined)	67.5%
Oc1ccccc1C=Nc1ccccc1N=Cc1ccccc1O.[Cu+2]	27.9%
CN(CC(=O)N(Cc1ccc(C2CCCCC2)cc1)c1ccc(C(=O)O)cc1)S(=O)(=O)c1c(F)c(F)c(F)c(F)c1F	-28.2% (active)
Cc1cc(C(C)(C)c2cc(C)c(O)c(CN(C)C)c2)cc(CN(C)C)c1O	100%
O=C1CCCN1C1CCN(Cc2cc3ccccc3[nH]c2=O)c2ccccc21 (centres undefined)	76.4%
CCOC(=O)/C=C(/C)Sc1cc(O)c2ccccc2c1O	38.4%
COc1ccc(-c2cc(Cc3cccs3)c(=O)n(Cn3cncn3)n2)cc1	102%
